We go through 30 molecules from ChEMBL document CHEMBL1157539, “Thousands of chemical starting points for antimalarial lead identification” (Nature, 2010).

Each structure is given as a SMILES string.

Broadly, the Inhibition is the share of the control response that was lost under treatment. A higher Inhibition goes with a response far below the control.

Holding throughout (type): functional
Test [1] deals with Plasmodium falciparum. In words: GSK_TCMDC: Inhibition of Plasmodium falciparum 3D7 in whole red blood cells, using parasite LDH activity as an index of growth. Test compounds present at 2uM.
The subject of test [2] is Plasmodium falciparum. The experiment in a line: GSK_TCMDC: Inhibition of Plasmodium falciparum Dd2 in whole red blood cells, using parasite LDH activity as an index of growth. Test compounds present at 2uM.
Test [3] relates to HepG2. In words: GSK_TCMDC: Percent inhibition of human HepG2 cell line. Test compounds present at 10uM.

For `COc1ccc2ncc(OC)c(CCN3CC[C@@H](NCc4ccc5c(n4)NC(=O)CS5)[C@H](O)C3)c2n1`, the Inhibition came to 94% in test [1], 99% in test [2] and 21% in test [3].

For `O=C(Nc1cccc(Cl)c1Cl)NC1CCN(Cc2cccc(O)c2)CC1.O=C(O)C(F)(F)F`, the Inhibition was found to be 98% in test [1], 1% in test [2] and 1% in test [3].

On to `Cc1cc(NCCC(=O)NCCOc2ccccc2)nc(NCCc2ccc(F)cc2)n1.O=C(O)C(F)(F)F`, for which the Inhibition in test [1] turned out to be 97%; in test [2] it was 4%; in test [3], 14%.

As for `COc1ccc2nccc([C@@H](O)CN3CCC(NC(=O)/C=C/c4c[nH]c5c(C)cccc45)CC3)c2c1`, the Inhibition was 100% in test [1], 88% in test [2] and 23% in test [3].

On to `CCOC(=O)C1=C(C)N=c2sc(=Cc3ccccc3O)c(=O)n2C1c1ccc(OC)c2ccccc12` (stereo not given), for which the figures for the Inhibition in test [1], in test [2] and in test [3] were 97%, 38% and 0%, respectively.

Regarding `Cc1nc(O)c2c(ccc3ccc(CN(C)c4ccc(C(=O)N[C@@H](CCC(=O)O)C(=O)O)cc4)cc32)n1`, the Inhibition in test [1] amounted to 95%; in test [2], 27%; in test [3], 42%.

On to `O=C(CCCCCNC(=O)c1ccc(O)c(-c2ccc(Cl)c(Cl)c2)c1)NCCN1CCCCC1`, for which the figures for the Inhibition in test [1], in test [2] and in test [3] were 93%, 1% and 0%, respectively.

Turning to `CCn1c(-c2nonc2N)nc2c(-c3cccc(NC(=O)Nc4cccc(C(F)(F)F)c4)c3)ncc(OCCCN)c21.O=C(O)C(F)(F)F`, the results for the Inhibition in test [1], in test [2] and in test [3] were 95%, 70% and 21%, respectively.

As for `O=C(Nc1cccc(CN2CCCN(Cc3ccc(F)cc3)CC2)c1)c1cc2ccccc2s1.O=C(O)C(F)(F)F`, the figures for the Inhibition in test [1], in test [2] and in test [3] were 91%, 36% and 29%, respectively.

For `COc1ccc2nccc([C@@H](O)CN3CCC(NC/C=C/c4cccnc4)CC3)c2c1.CS(=O)(=O)O`, the Inhibition amounted to 100% in test [1], 19% in test [2] and 0% in test [3].

With `Cc1nc(NC(=N)N)nc2ccc(C(C)(C)C)cc12.Cl`, the Inhibition is on record as 96% in test [1], 91% in test [2] and 4% in test [3].

Regarding `NC(=O)c1ccc(C(=O)Nc2cccc(-c3csc(-c4nc5ccccc5[nH]4)c3)c2)cc1`, the figures for the Inhibition in test [1], in test [2] and in test [3] were 100%, 35% and 14%, respectively.

In the case of `Cc1cc(C)cc(OCC(O)CN(Cc2cc(Cl)cc(Cl)c2)C(=O)Nc2ccc(Cl)cc2)c1` (stereo not given), the Inhibition in test [1] is listed as 97%; in test [2], 43%; in test [3], 0%.

For the molecule `O=C(CCCCCNC(=O)c1ccc(O)c(-c2cccc(C(F)(F)F)c2)c1)NCCN1CCCCC1`, the figures for the Inhibition in test [1], in test [2] and in test [3] were 99%, 0% and 0%, respectively.

In the case of `Br.CCCOc1ccc(OCCCON2C(=N)N=C(N)NC2(C)C)cc1`, the results for the Inhibition in test [1], in test [2] and in test [3] were 96%, 94% and 59%, respectively.

Consider `NCc1ccc(CNCc2ccc(-c3ccc(-c4nc5cc(F)ccc5[nH]4)cc3)cc2)cc1.O=C(O)C(F)(F)F`, for which the figures for the Inhibition in test [1], in test [2] and in test [3] were 100%, 99% and 12%, respectively.

As to `COc1ccc2nc3cc(Cl)ccc3c(NCCO)c2c1.Cl`, the Inhibition was 100% in test [1], 93% in test [2] and 12% in test [3].

With `CN1CCN(CC(=O)Nc2ccc(-c3csc(-c4nc5ccccc5[nH]4)c3)cc2)CC1`, the Inhibition in test [1] is reported as 99%; in test [2], 46%; in test [3] it was 6%.

Turning to `O=C(Nc1cccc(-c2cc3ccccc3[nH]2)c1)C1CCN(Cc2ccccc2O)CC1`, the Inhibition in test [1] came out at 95%; in test [2], 25%; in test [3] it was 34%.

Regarding `CCOc1ccc(C(C)NC(=O)c2ccc(OC)c(Br)c2)cc1OCC` (stereo not given), the values for the Inhibition in test [1], in test [2] and in test [3] were 100%, 100% and 9%, respectively.

Consider `COc1ccc2ncc(Cl)c([C@@H](O)CN3CCC(NCc4cc5c(cn4)OCCO5)CC3)c2c1.Cl`, for which the values for the Inhibition in test [1], in test [2] and in test [3] were 100%, 100% and 8%, respectively.

`NC(=O)c1ccc(C(=O)Nc2cccc(-c3cccc(-c4nc5cc(C(F)(F)F)ccc5[nH]4)c3)c2)cc1`: the results for the Inhibition in test [1], in test [2] and in test [3] were 100%, 36% and 63%, respectively.

As for `Cc1cc(NC(c2ccc(Cl)cc2)c2ccc3cccnc3c2O)no1` (stereo not given), the Inhibition in test [1] was determined as 88%; in test [2] it was 26%; in test [3], 50%.

For the molecule `O=C(NCCCN1CCC(N2CCCCC2)CC1)c1ccc2nc(N3CCCCC3)sc2c1`, the Inhibition in test [1] stood at 89%; in test [2] it was 20%; in test [3] it was 11%.

Take `Cc1nc2ccc(-c3nc4cc(N)ccc4[nH]3)cc2[nH]1`: the Inhibition in test [1] was 94%; in test [2] it was 80%; in test [3] it was 6%.

As to `CCc1nc2c(cnn2CC)c(NC2CCOCC2)c1CNC(=O)N1CCOCC1`, the Inhibition came out at 98% in test [1], 48% in test [2] and 0% in test [3].

As to `Cl.NC(=O)c1ccccc1Nc1nc(Nc2cccc(N3CCN(CCO)CC3)c2)ncc1Cl`, the Inhibition in test [1] is on record as 95%; in test [2], 98%; in test [3], 93%.

As to `CCOC(=O)NCC(=O)Nc1cccc(-c2cccc(-c3nc4cc(C(F)(F)F)ccc4[nH]3)c2)c1`, the Inhibition in test [1] turned out to be 91%; in test [2], 34%; in test [3], 59%.

As to `Cc1cccc(CCCNC(=O)CN(c2cccc(C(F)(F)F)c2)S(=O)(=O)c2ccc(C(F)(F)F)cc2)c1`, the Inhibition in test [1] amounted to 96%; in test [2], 94%; in test [3], 9%.

As for `CN(C)Cc1ccc(-c2cccc(NC(=O)c3ccc(Cl)cc3)c2)cc1.O=C(O)C(F)(F)F`, the results for the Inhibition in test [1], in test [2] and in test [3] were 94%, 13% and 24%, respectively.
